Experiment [1] deals with TRPC4 beta (transient receptor potential cation channel C4), mouse. The experiment is described as follows: activators of mouse TRPC4 channel, confirmation, cell-based, Fluo4 calcium, HEK293 TRPC4beta/mu-opioid, duplicates, 10 µM (AID 2426). The note with it: Fluo4 calcium fluorescence, at 10 µM; hits give high values.
Experiment [2] deals with transient receptor potential cation channel C4 beta (TRPC4), mouse. The experiment is described as follows: activators of mouse TRPC4 channel, confirmation, cell-based, second round, Fluo4, HEK293 TRPC4beta/mu-opioid, 1 µM (AID 2461;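 active = primary screen active and over 50% activation in each of two duplicate runs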). The note with it: Fluo4 calcium fluorescence, at 1 µM; hits give high values.
Experiment [3] deals with TRPC4 (transient receptor potential cation channel C4 beta), mouse. The experiment is described as follows: positive allosteric modulators of mouse TRPC4, confirmation, cell-based, second round, Fluo-4, HEK293 TRPC4beta/mu-opioid, 1 µM (AID 2554;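 active = primary screen hit whose fluorescence ratio, in both repeats, exceeds the weak agonist control mean by 3 SD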). The note with it: DAMGO EC20, Fluo-4 calcium flux, at 1 µM; hits give high values. Background: Calcium flux is commonly read through the fluorescence of an indicator in the cells.

In experiment [4] the test system is TRPC4 beta (transient receptor potential cation channel C4), mouse. The experiment is described as follows: positive allosteric modulators of mouse TRPC4, confirmation, cell-based, Fluo-4, HEK293 TRPC4beta/mu-opioid (AID 2555;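 active = primary screen hit whose calcium fluorescence ratio, in both repeats, exceeds the weak agonist control mean by 3 SD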). The note with it: DAMGO EC20, Fluo-4 calcium flux, at 10 µM; hits give high values.
In experiment [5] the target is Short transient receptor potential channel 4 (Mus musculus) (UniProt Q9QUQ5). The experiment is described as follows: inhibitors of mouse TRPC4 channel, confirmation, cell-based, Fluo4, HEK293 TRPC4beta/mu-opioid (AID 2636;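 active = calcium signal cut by more than 3 SD below the full-agonist control yet still positive, in both repeats and the earlier primary screen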). The note with it: DAMGO, Fluo4 calcium flux, at 10 µM; hits give high values.
Chain of Short transient receptor potential channel 4 (Mus musculus) (Q9QUQ5 whole entry, looked up): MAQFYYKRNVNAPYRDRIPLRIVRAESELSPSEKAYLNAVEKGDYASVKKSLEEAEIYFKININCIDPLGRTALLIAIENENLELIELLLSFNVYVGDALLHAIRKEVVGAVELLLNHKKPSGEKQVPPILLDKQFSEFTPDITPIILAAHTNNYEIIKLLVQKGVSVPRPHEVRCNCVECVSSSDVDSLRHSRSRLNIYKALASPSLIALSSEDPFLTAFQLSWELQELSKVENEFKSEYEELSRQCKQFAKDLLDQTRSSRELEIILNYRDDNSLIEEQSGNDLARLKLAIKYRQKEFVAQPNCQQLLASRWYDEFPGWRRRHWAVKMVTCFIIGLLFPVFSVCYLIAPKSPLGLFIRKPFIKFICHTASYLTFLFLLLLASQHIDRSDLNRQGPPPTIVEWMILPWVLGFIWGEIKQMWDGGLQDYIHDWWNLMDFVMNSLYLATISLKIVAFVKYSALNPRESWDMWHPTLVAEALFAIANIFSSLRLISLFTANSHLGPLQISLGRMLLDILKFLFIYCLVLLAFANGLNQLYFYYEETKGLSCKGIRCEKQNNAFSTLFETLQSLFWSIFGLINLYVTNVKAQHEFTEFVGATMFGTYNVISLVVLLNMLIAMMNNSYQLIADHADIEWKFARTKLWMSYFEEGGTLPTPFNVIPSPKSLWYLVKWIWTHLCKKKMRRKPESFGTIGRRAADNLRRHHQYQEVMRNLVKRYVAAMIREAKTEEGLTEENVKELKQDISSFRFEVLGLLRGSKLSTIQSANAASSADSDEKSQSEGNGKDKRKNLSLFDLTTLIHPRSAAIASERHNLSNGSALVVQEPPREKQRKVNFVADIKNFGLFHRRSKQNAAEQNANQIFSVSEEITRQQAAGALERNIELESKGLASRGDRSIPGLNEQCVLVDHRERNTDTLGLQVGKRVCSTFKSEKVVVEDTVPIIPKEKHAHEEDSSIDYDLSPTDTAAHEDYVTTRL
The target is the same in experiment [6]. The experiment is described as follows: inhibitors of mouse TRPC4 channel, confirmation, cell-based, second round, Fluo4, HEK293 TRPC4beta/mu-opioid, 1 µM (AID 2637;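 active = calcium signal ratio cut to more than 3 SD under the fully stimulated control mean yet still positive, in both repeats and the primary screen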). The note with it: Fluo4 calcium flux, DAMGO, at 1 µM; hits give high values.
Experiment [7] has the same target. The experiment is described as follows: mouse TRPC4 channel activators, dose response, cell-based, HEK293 TRPC4/mu-opioid, Fluo-4 calcium (AID 434937;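 active = primary screen activator hit with a dose response curve and TRPC4 channel activation at any tested dose; inactive = no activation, no dose response, or not a primary hit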).
Experiment [8] has the same target. The experiment is described as follows: TRPC4 positive allosteric modulators, dose response, cell-based, HEK293 TRPC4/mu-opioid, Fluo-4 calcium, EC20 DAMGO (AID 434941;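 active = earlier screen potentiator hit that boosts the TRPC4 ion channel at some dose, with a dose response; inactive = no potentiation, no dose response, or not a prior hit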;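 also: calcium entry triggered by an EC20 dose of DAMGO at the co-expressed mu-opioid receptor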).
Experiment [9] shares this target. In words: mouse TRPC4 channel inhibitors, dose response, cell-based, HEK293 TRPC4/mu-opioid, Fluo-4 calcium (AID 434942;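 active = primary screen inhibitor hit that blocks the TRPC4 channel at some tested dose, yielding a dose curve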).
Experiment [10] concerns the target Short transient receptor potential channel 6 (Mus musculus) (UniProt Q61143). In words: inhibition of mouse TRPC6 channel, confirmation, selectivity assay for TRPC4 inhibitor project, cell-based, HEK293, membrane potential dye, duplicate (AID 434948;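 active = active in primary screen and both duplicates, each dropping signal beyond three positive-control SD with fluorescence still positive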). The note with it: HEK293 TRPC6, membrane potential dye fluorescence, at 10 µM, stimulated with maximal-effect acetylcholine; hits give high values.

For experiment [11] the target is unchanged. The experiment is described as follows: activation of mouse TRPC6 channel, confirmation, selectivity assay for TRPC4 activator project, cell-based, HEK293, membrane potential dye, duplicate (AID 434950;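 active = membrane potential signal rise above negative control mean plus 3 SD in both duplicates, also active in the earlier TRPC4 screen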). The note with it: HEK293 TRPC6, membrane potential fluorescence, at 10 µM; hits give high values.
Experiment [12] has the same target. The experiment is described as follows: TRPC6 potentiation by TRPC4 potentiator hits, confirmation, selectivity assay for TRPC4 potentiator project, HEK293 cells, membrane potential dye, duplicate (AID 434952;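 active = compound raising the membrane signal above positive-control mean plus 3 SD in both repeats, and a primary screen hit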). The note with it: HEK293 TRPC6, membrane potential dye fluorescence, at 10 µM, maximal acetylcholine added after compound; hits give high values.
In experiment [13] the target is Short transient receptor potential channel 4 (Mus musculus) (UniProt Q9QUQ5). The experiment is described as follows: calcium flux activators in TRPC4/5HT1a cells, counter-screen for TRPC4 activator project, cell-based, second counter screen, HEK293 TRPC4/5HT1a, Fluo-4 (AID 434977;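 active = calcium signal rise above buffer-control mean plus 5 SD in both duplicates, and also a hit in the primary screen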). The note with it: Fluo-4 calcium flux, at 10 µM; hits give high values.
Experiment [14] is described as follows: calcium flux inhibitors in TRPC4/5HT1a cells, confirmation, counter-screen for TRPC4 inhibitor project, cell-based, second counter screen, HEK293 TRPC4/5HT1a, Fluo-4 (AID 434978;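 active = primary screen active whose calcium signal fell more than 3 SD beyond the full-serotonin control mean in both duplicate plates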;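 as to outcome: serotonin given first at submaximal then at maximal dose after compound preincubation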). The note with it: Fluo-4 calcium flux, at 10 µM, serotonin added to trigger calcium flux; hits give high values.
The subject of experiment [15] is TRPC4 (mouse), co-expressed with 5HT1a in HEK293. The experiment is described as follows: calcium flux potentiators in TRPC4/5HT1a cells, confirmation, counter-screen for TRPC4 potentiator project, cell-based, second counter screen, HEK293 TRPC4/5HT1a, Fluo-4 (AID 434979;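 active = signal rise over 3 SD above mean of control wells given weak agonist, in both repeats and first screen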). The note with it: Fluo-4 calcium flux, at 10 µM, serotonin added at its EC20 dose; hits give high values.

A short description of experiment [16]: calcium flux activation in mu-opioid HEK293 cells, confirmation, counter-screen for TRPC4 activator project, cell-based, HEK293 mu-opioid receptor line (AID 449723;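 active = hit in primary screen, with calcium signal over 5 SD above buffer well mean in both duplicates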;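 also: counter screen cells carry the mu-opioid receptor alone and lack TRPC4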). The note with it: Fluo-4 calcium fluorescence, at 10 µM; hits give high values.
Experiment [17] can be described thus: calcium flux enhancement in mu-opioid HEK293 cells, confirmation, counter-screen for TRPC4 allosteric potentiator project, cell-based, HEK293 mu-opioid receptor line (AID 449724;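 active = calcium signal rise more than 3 SD above the low-dose agonist control mean, in both duplicate plates and the primary screen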;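 also: HEK293 cells carrying mu-opioid receptor only with no TRPC4 channel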). The note with it: Fluo-4 calcium flux, at 10 µM, compound added before EC20 DAMGO stimulus; hits give high values.

Each structure is given as a SMILES string. For some assays here: Entries with a potency or affinity are not part of this list. Calls of active or inactive are those of the source.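 The calls were made as follows, unless noted: active = fluorescence ratio normalized to control raised more than 50% in primary screen plus both repeat runs; inactive = the rest.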

Chain of Short transient receptor potential channel 6 (Mus musculus) (Q61143 whole entry, looked up): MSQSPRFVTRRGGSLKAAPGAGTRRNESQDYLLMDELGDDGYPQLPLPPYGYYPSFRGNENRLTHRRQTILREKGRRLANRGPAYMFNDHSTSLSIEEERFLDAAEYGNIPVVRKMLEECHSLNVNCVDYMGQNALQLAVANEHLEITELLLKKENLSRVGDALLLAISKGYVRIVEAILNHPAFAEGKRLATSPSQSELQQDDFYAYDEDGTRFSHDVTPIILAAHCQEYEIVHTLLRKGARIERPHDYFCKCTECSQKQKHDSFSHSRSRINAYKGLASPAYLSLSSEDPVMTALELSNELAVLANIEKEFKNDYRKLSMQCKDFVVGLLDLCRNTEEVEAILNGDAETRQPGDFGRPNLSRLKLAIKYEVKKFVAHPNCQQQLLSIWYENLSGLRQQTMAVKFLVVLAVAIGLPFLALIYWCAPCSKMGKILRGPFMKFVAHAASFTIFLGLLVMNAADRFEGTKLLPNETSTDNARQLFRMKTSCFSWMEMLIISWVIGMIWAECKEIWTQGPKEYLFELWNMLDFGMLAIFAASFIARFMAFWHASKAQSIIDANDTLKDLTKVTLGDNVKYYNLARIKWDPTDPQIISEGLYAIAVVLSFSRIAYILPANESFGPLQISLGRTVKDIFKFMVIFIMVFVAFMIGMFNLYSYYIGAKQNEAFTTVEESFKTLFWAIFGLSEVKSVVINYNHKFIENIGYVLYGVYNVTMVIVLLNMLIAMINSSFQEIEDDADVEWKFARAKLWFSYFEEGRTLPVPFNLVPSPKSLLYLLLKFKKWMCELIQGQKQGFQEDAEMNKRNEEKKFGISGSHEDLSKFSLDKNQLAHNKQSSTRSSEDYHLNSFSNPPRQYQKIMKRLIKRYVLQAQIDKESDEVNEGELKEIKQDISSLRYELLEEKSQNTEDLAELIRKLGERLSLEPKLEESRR

`COc1ccc(CCN(C)C(=O)c2cc(S(=O)(=O)N3CCCCC3)ccc2Cl)cc1OC`: the result in [1], in [2], in experiment [3], in experiment [4], in [5] and in experiment [6] was inactive. In addition, the outcome in experiment [7], in experiment [8], in experiment [9], in experiment [10], in experiment [11] and in experiment [12] was inactive. In addition, the result in [13], in [14], in experiment [15], in [16] and in [17] was inactive.
Take `CCc1ccc(Nc2n[n+](-c3ccccc3)c(/C=C/c3ccccc3)s2)cc1`: the outcome in experiment [1], in [2], in experiment [3], in [5], in experiment [6] and in experiment [7] was inactive. Also, the outcome in experiment [8], in experiment [9], in experiment [10], in experiment [11], in experiment [12] and in experiment [13] was inactive. The outcome in [14], in experiment [16] and in [17] was inactive. Besides, the potentiation in experiment [4] was 14% (active); in experiment [15], 14.8% (active).
Turning to `CN1CCN(c2ccc(S(=O)(=O)N3CCCCC3)cc2NC(=O)c2ccc(F)cc2F)CC1`, the outcome in experiment [1], in [2], in experiment [3], in experiment [4], in [5] and in experiment [6] was inactive. The result in experiment [7], in [8], in [9], in experiment [10], in experiment [11] and in experiment [12] was inactive. The outcome in experiment [13], in [14], in [16] and in experiment [17] was inactive. Besides, in [15], the potentiation is 14.3% (active).
As to `CCCCN1CCc2c1nc1ccc(Br)cc1c2N`, the outcome in [1], in [2], in experiment [3], in experiment [4], in experiment [5] and in experiment [6] was inactive. Further, the result in experiment [7], in experiment [8], in experiment [9], in experiment [10], in experiment [11] and in experiment [12] was inactive. Further, the outcome in experiment [13], in experiment [14], in experiment [15], in experiment [16] and in [17] was inactive.
Take `Cc1ccc(S(=O)(=O)NC(C(=O)Oc2cc3oc(=O)cc(C)c3cc2Cl)C(C)C)cc1` (stereo unspecified): the result in experiment [1], in experiment [2], in [3], in experiment [4], in experiment [5] and in [6] was inactive. For the same compound, the outcome in [7], in experiment [8], in experiment [9], in [10], in experiment [11] and in experiment [12] was inactive. The outcome in experiment [13], in experiment [14], in experiment [15], in experiment [16] and in experiment [17] was inactive.
Regarding `COc1cc(CN2CCC(CO)(CCOc3ccccc3)CC2)cc(OC)c1`, the outcome in experiment [1], in experiment [2], in experiment [3], in experiment [4], in [6] and in [7] was inactive. The outcome in [8], in experiment [9], in [10], in [11], in experiment [12] and in experiment [13] was inactive. Also, the result in experiment [15], in experiment [16] and in [17] was inactive. The inhibition (as a rule, the drop in the measured response relative to a control, in per cent) in experiment [5] is 87% (active); in experiment [14] it was 43.6% (active).
For `CCOP(=O)(c1ccccc1)c1nc(-c2ccccc2Cl)oc1N1CCCCC1` (stereo unspecified), the result in experiment [1], in experiment [2], in experiment [3], in experiment [5], in [6] and in [7] was inactive. The result in [8], in experiment [9], in experiment [10], in experiment [11], in [12] and in [13] was inactive. The outcome in experiment [14], in experiment [16] and in [17] was inactive. The potentiation in experiment [4] was 23% (active); in experiment [15], 30.9% (active).
On to `NC(=O)c1nsc(C(=O)N(Cc2ccco2)C(C(=O)NCc2ccccc2)c2ccc(O)cc2)c1N` (stereo unspecified), for which the outcome in experiment [1], in [2], in [3], in experiment [4], in experiment [6] and in experiment [7] was inactive. Moreover, the result in experiment [8], in experiment [9], in experiment [10], in [11], in [12] and in experiment [13] was inactive. The result in experiment [15], in [16] and in [17] was inactive. Besides, the figures for the inhibition in experiment [5] and in experiment [14] were 72% (active) and 40% (active), respectively.
In the case of `CCN1C2=NCCCN2c2cc(C)c(C)cc21`, the outcome in [1], in experiment [2], in experiment [3], in experiment [4], in experiment [5] and in experiment [6] was inactive. For the same compound, the outcome in [7], in [8], in experiment [9], in [10], in [11] and in [12] was inactive. Moreover, the result in [13], in experiment [14], in [15], in experiment [16] and in experiment [17] was inactive.
On to `COC1=C(C)C(O)=C(C(=O)/C=C/c2ccccc2)C(=O)C1(C)C`, for which the result in experiment [1], in [2], in experiment [3], in experiment [4], in experiment [5] and in [6] was inactive. The outcome in experiment [7], in [8], in experiment [9], in experiment [10], in experiment [11] and in experiment [12] was inactive. Further, the result in [13], in experiment [14], in experiment [15], in experiment [16] and in experiment [17] was inactive.
For the compound `COc1cc(S(=O)(=O)N2CCC(N3CCCCC3)CC2)ccc1-n1cnnn1`, the outcome in [1], in experiment [2], in [5], in experiment [6], in experiment [7] and in experiment [8] was inactive. For the same compound, the outcome in experiment [9], in [10], in [11], in experiment [12], in [13] and in [14] was inactive. In addition, the outcome in experiment [16] and in experiment [17] was inactive. Also, the potentiation in [3] is 12% (active); in [4], 8% (active); in experiment [15], 13.4% (active).
Turning to `Fc1ccc2c(c1)C(c1ccncc1)=NNC(c1ccc(Cl)cc1)=N2`, the result in experiment [1], in experiment [2], in experiment [3], in experiment [4], in experiment [5] and in experiment [6] was inactive. The outcome in experiment [7], in experiment [8], in experiment [9], in [10], in [11] and in experiment [12] was inactive. The outcome in experiment [13], in experiment [14], in experiment [15], in [16] and in experiment [17] was inactive.
As for `CCC(=O)c1cc2c(C)cc(=O)oc2c(C)c1OC(=O)C(C)C`, the result in experiment [1], in [2], in [3], in [4], in experiment [6] and in experiment [7] was inactive. The result in [8], in experiment [9], in experiment [10], in experiment [11], in experiment [12] and in experiment [13] was inactive. Besides, the outcome in [15], in [16] and in experiment [17] was inactive. In addition, the inhibition in experiment [5] was 85% (active); in experiment [14], 12.2% (active).

These data come from PubChem BioAssay.
